# GPR151 activ: activates the human receptor GPR151; Q8TDV0; PathHunter beta-arrestin GPR151 cells, luminescence; activation, % at 11.2 µM; 1% of 650,000 active; AID 1508602; in the data active = activation above about 4.9%;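 note: 0% = median of compound wells and 100% = cells with positive control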
# FBW7 act: activators of human E3 ligase FBW7 | Q969H0 | 0.13% of 650,000 active | AlphaScreen FBW7–phospho-cyclin E peptide binding, activator screen | AID 1259310 | normalized activity (activation), % at 26.1 µM; in the data active = normalized activity above about 1.9%;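 note: purified mutant Fbw7 with reduced substrate affinity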
# Target sequence (Q969H0 whole entry, looked up): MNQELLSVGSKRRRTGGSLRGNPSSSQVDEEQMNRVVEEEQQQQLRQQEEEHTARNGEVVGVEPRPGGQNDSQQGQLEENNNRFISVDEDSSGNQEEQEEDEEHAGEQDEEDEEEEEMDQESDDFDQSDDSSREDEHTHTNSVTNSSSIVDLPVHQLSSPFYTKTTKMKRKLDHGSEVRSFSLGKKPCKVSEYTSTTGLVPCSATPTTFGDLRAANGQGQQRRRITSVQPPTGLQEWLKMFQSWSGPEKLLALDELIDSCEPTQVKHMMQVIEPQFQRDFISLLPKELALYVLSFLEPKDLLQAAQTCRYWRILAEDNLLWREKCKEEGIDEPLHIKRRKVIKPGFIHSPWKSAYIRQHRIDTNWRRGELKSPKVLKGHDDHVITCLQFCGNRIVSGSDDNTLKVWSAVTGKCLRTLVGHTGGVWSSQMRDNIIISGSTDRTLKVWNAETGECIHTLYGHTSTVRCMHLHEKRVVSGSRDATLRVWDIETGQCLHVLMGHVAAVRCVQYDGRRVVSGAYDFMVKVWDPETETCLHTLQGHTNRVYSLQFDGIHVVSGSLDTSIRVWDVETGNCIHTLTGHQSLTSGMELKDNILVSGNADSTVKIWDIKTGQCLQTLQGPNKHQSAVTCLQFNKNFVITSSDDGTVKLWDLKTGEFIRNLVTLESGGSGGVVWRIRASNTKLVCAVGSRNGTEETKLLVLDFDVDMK
# TEAD-YAP inh: TEAD-YAP interaction inhibition. AID 1259422. inhibition, % at 9.12 µM. HEK-TIYL cells, TEAD-Gal4/YAP UAS-luciferase luminescence. 1.4% of 640,000 active; in the data active = inhibition above about 32%;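 note: 0% = median of test compound wells and 100% = reference inhibitor wells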
# MITF primary: inhibitors of human MITF; AlphaScreen MITF homodimerization, bead proximity signal; inhibition, % at 2.6 µM; 0.91% of 650,000 active; AID 1259374; in the data active = inhibition above about 50%;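 note: 0% = vehicle wells with protein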
# Active calls of the source: *. Shown are actives, neighbours in structure and some others; about 3.4% of the full set was active somewhere.
SMILES,GPR151 activ,FBW7 act,TEAD-YAP inh,MITF primary
Cc1ccc(C(C)C)c(OCC(=O)N/N=C/c2ccc[nH]2)c1,-0.9,0.1,-0.8,-9.5
COc1ccc(C2Nc3ccc(C(=O)c4ccccc4)cc3NC3=C2C(=O)CCC3)cc1 (centres undefined),0.2,-0.1,39.0*,4.5
COc1cc(Nc2nc(Nc3ccc(N4CCOCC4)cc3)c3[nH]cnc3n2)cc(OC)c1OC,-3.8,0.1,63.9*,12.6
CCc1cc2c(C)cc(=O)oc2c2ccoc12,-1.1,0.2,7.7,-0.9
CCOCC(=O)Nc1cc(-c2cn3nc(OC)ccc3n2)ccc1F,-5.7,0.0,67.9*,-9.7
COc1ccccc1C(NC(C)=O)c1ccc2cccnc2c1O (centres undefined),-1.8,-1.8,33.2*,57.0*
COc1ccc(/C=N\NC(=O)C2=NNC(=O)C2C)cc1 (centres undefined),-0.7,-0.3,36.0*,7.3
Cc1ccc2nc(-c3ccc4ccccc4c3)cn2c1,-6.5,0.0,94.4*,1.8
CC(=O)Nc1ccccc1OCC(=O)c1cc(C)n(CCc2ccc(F)cc2)c1C,2.1,0.0,60.6*,14.3
O=C(Nc1ccc(F)cc1)N1CCN(Cc2nc3ccccc3n2Cc2ccccc2)CC1,-1.3,0.1,-25.3,3.3
COc1ccc(/C=N/NC(=O)c2cc([N+](=O)[O-])ccc2O)cc1,-9.1,-0.2,33.1*,-4.6
CC(=O)c1ccc(OCCCC(=O)NNC(=O)c2ccccc2)cc1,-1.0,-0.1,-35.9,-8.3
c1ccc(-c2cc(NCCc3ccccn3)ncn2)cc1,-3.3,-0.1,-42.0,0.6
Cc1nc(NCCC2=CCCCC2)c2cc(C)sc2n1,-0.4,0.0,40.8*,-0.7
Cc1ncn(-c2ccc(Nc3cc(-c4nocc4-c4c(C)n[nH]c4C)ccn3)cc2)n1,-1.7,0.2,47.9*,4.6
Cc1ccc(C(C)C)c(OCC(=O)N/N=C/c2ccc(O)cc2)c1,1.0,-0.2,47.6*,11.9
COc1nc(Oc2nc(OC)nc(N3CCCC3)n2)nc(N2CCCC2)n1,-1.0,0.3,3.0,-5.9
Cc1csc(NC(=O)CCc2c(C)nc3cc(-c4ccccc4)nn3c2C)n1,-0.5,1.4,37.5*,1.2
Cc1cc(C)n(C(C)CC(=O)OCC(=O)c2ccc(Cl)cc2)n1 (centres undefined),-0.6,0.1,5.2,16.1
CC(OC(=O)c1cccc2ccccc12)C(N)=O (centres undefined),0.0,0.2,2.8,-9.4
CCOc1ccc(C2Nc3ccc(C(=O)c4ccccc4)cc3NC3=C2C(=O)CCC3)cc1 (centres undefined),1.6,0.2,47.4*,17.0
O=C(O)c1ccc([C@@H]2Nc3c(F)cccc3[C@@H]3C=CC[C@@H]32)cc1,1.0,-1.1,2.0,69.8*
OC(CNCC(O)c1ccccc1)c1ccccc1 (centres undefined),-1.5,0.2,7.9,16.9
CC(=O)N(C1=C(Cl)C(=O)c2ccccc2C1=O)c1ccc(Br)cc1,0.1,-0.1,11.3,17.8
N#Cc1sc(NC(=O)c2cccc(Br)c2)nc1Cl,-9.4,0.2,64.2*,6.0
SMILES,GPR151 activ,FBW7 act,TEAD-YAP inh,MITF primary
COc1cccc(/C=N/NC(=S)Nc2cccc(F)c2)c1O,-0.4,-0.2,40.2*,57.7*
CCN1CCN(CC(=O)Nc2ccc(Cl)cc2)C(=O)C1=O,-1.9,1.9*,6.7,19.2
COc1cc(OC)cc(C(=O)N/N=C(\C)CC(=O)Nc2ccccc2C(F)(F)F)c1,-1.6,-0.2,49.5*,-1.7
COc1cc(C(=O)Nc2ccccc2C(=O)NCCc2ccccc2)cc(OC)c1OC,0.4,0.0,38.9*,-7.5
CC1=C(C#N)C(=O)N(CCc2ccccc2)C(=O)/C1=C/c1ccc(-c2ccc3c(c2)COC3=O)o1,0.0,-0.2,3.1,-0.3
Nc1cccc(-c2nc(Nc3ccc(N4CCOCC4)cc3)c3[nH]cnc3n2)c1,-2.0,-0.3,60.1*,-11.7
Cc1ccc(S(=O)(=O)N2CCN(Cc3cccc4ccccc34)CC2)cc1,-1.5,-0.1,-3.7,44.1
O=C(CCCc1nc(-c2ccc(Cl)cc2)no1)NC1CCCC1,1.0,-0.1,33.9*,-11.2
O=C(CC1(O)C(=O)N(Cc2ccc3c(c2)OCO3)c2ccccc21)c1ccc(F)cc1 (centres undefined),0.5,-0.2,-2.2,-7.2
CC(=O)c1cccc(NC(=O)[C@H](CSCc2ccccc2)N2Cc3ccccc3C2=O)c1,-0.2,0.5,2.6,14.6
COc1ccc(/C=c2/sc3n(c2=O)C(c2ccc(N(C)C)cc2)C(C(C)=O)=C(C)N=3)c(OC)c1 (centres undefined),0.4,0.0,-11.1,3.9
O=C(COc1cccc(-c2nc(Nc3ccc4[nH]ncc4c3)c3ccccc3n2)c1)Nc1cccnc1,0.0,0.0,37.2*,12.8
Oc1ccccc1CNC1CCN(Cc2ccccc2)CC1,2.1,0.1,17.6,1.7
CCOc1cc(/C=C2/SC(=O)N(C(C)C)C2=O)ccc1OCC(=O)O,-0.3,-0.1,14.2,7.9
CCOC(=O)c1cnc(SCc2nc(N)nc(Nc3ccccc3)n2)nc1N,2.7,-0.1,13.1,0.1
Cc1csc(NC(=O)CSc2nnc(-c3ccccn3)n2-c2ccccc2Cl)n1,-0.2,0.1,61.9*,-3.4
O=C(Nc1ccc(Oc2ccc([N+](=O)[O-])c3cnccc23)cc1)c1ccco1,-2.1,0.1,39.4*,19.4
Fc1ccc(CN2CCN(C3CCCCC3)CC2)cc1,0.9,0.0,0.6,47.7
CC(C)c1ccc(NC(=O)c2ccc([N+](=O)[O-])cc2NC(=O)c2ccccc2)cc1,0.1,-0.1,-1.3,-2.7
CCN(Cc1ccccc1)S(=O)(=O)c1cc(C(=O)Nc2ccc(Br)cc2)ccc1F,1.3,-0.1,50.3*,-0.6
COc1c(Br)cc(/C=C(\C#N)c2nc3ccccc3[nH]2)c(OC)c1Br,1.6,0.1,-5.2,9.7
FC(F)(F)c1cccc(CNc2nc(-c3csc4ccccc34)nc3nc[nH]c23)c1,-1.1,-0.1,-4.0,5.2
CNc1cc(F)cc(-c2ccnc(Nc3ccc(-n4nc(C)nc4C)cc3)n2)c1,-2.2,0.3,58.7*,31.2
COc1ccc(S(=O)(=O)NCC(c2ccc3c(c2)CCN3C)N2CCN(C)CC2)cc1 (centres undefined),-0.3,-0.1,8.4,-6.5
CCN(CC)Cc1ccc(C(=O)N2CCC3(CC2)NC(=O)c2cc(Cl)ccc2N3)o1,1.3,-0.1,-4.0,-7.3
Cc1cc2ncn(CC3CCN(C(=O)c4ccccc4Br)CC3)c2cc1C,-0.9,-0.2,40.2*,37.3
COC(=O)C1=CN(c2ccc(F)cc2)C=C(C(=O)OC)C1c1ccc(Cl)s1,1.3,0.2,-5.1,-13.2
Cc1cc(C)n(CCC(=O)NCC2Cc3cc(-c4cnc5ccccc5c4)cc(F)c3O2)n1 (centres undefined),-0.3,0.2,-17.1,-5.1
CCCC(=O)N1CCCC(c2nc(-c3cccc(OC)c3)no2)C1 (centres undefined),-1.3,0.1,-8.1,-0.4
O=C(N/N=C/c1ccccc1O)/C(=C/c1ccccc1)NC(=O)c1ccccc1,1.8,-0.4,5.9,3.4

# Screens deposited in PubChem BioAssay by The Scripps Research Institute Molecular Screening Center.
